Here are results for 16 compounds from PubChem BioAssay (EPA / NIEHS).

Records with an inconclusive call do not appear. The source made the active and inactive calls. Rule for the calls: active = hit-call score of the fitted dose curve at least 0.9, where 1 is the maximum; inconclusive = response in the unintended direction; inactive = score below 0.9.

A short description of this test: STM_H9_NormalizedViability: Cytotoxicity Assessment at 120 hours in the Stemina devTOX quickPredict H9 human embryonic stem cell (hESC)-based Assay (AID 2283784). The method, then: STM_H9_viability utilizes undifferentiated H9 cells to measure cell viability.STM_H9_NormalizedViability is a component calculated in the STM_H9_viability assay. It measures cell viability using background corrected relative fluorescence units (RFU) value from the CellTiterFluor Assay normalized to the value of the 0.1% DMSO neutral control treatment (by 96-well plate)Data from the assay component STM_H9_Viability was analyzed at the assay endpoint STM_H9_Viability_Norm in the positive analysis fitting direction relative to DMSO as the negative control and baseline of activity. Using a type of viability reporter, loss-of-signal activity can be used to understand viability.
H9 hESCs maintained in a pluripotent state were exposed to test compound for 72h with chemical replenishment with media replacement every 24h. Cell-conditioned media from the final 24-h treatment period was collected for analysis of the targeted biomarker, and cell viability of the corresponding cell layer was assessed. The chemical library was tested in blinded fashion. Each test plate included 1uM Methotrexate (MTX; Selleck Chemicals, Houston, Texas) as a positive reference, 5 nM MTX as a negative reference, 0.1% DMSO as the neutral (vehicle) control, and sample-level media blanks.H9 cell-conditioned media from the final 24-h treatment period was collected for analysis of the targeted biomarker and cell viability was measured from the corresponding cell layer. Cell viability was measured using the CellTiter-Fluor assay (Promega, Madison, Wisconsin) based on proteolytic cleavage of a substrate to fluorescent signal proportional to the number of living cells. The cell viability Relative Fluorescence Unit (RFU) was background corrected and normalized to mean RFU of the neutral control (0.1% DMSO). The collected H9-cell-conditioned media samples were processed for targeted biomarker analysis as described (Palmer et al., 2013). Briefly, spent media samples were deproteinized (40% acetonitrile) and processed for UPLC-HRMS. Data acquisition was performed using 4 separate UPLC-HRMS systems, consisting of an Agilent 1290 Infinity LC system (Agilent Technologies) interfaced with an Agilent high-resolution mass spectrometer (models G6520A, G6520B, G6530A, and G6224A). A Waters Acquity UPLC BEH Amide column (2.1mm x 50mm, 1.7lm particle size; Waters, Milford, Massachusetts) maintained at 40C was applied for separation of metabolites using a 6.5min solvent gradient with 0.1% formic acid in water and 0.1% formic acid in acetonitrile (1.0ml/min flow rate). Data were acquired using MassHunter Acquisition software (version B 04.00, Agilent Technologies). The extracted ion chromatogram (EIC) areas for ORN, CYSS, and their respective spike-in C13-standards were determined using the Agilent MassHunter Quantitative Analysis software, version B.05.00 or newer (Agilent Technologies), and data were normalized as described in Palmer et al. (2017).
Turning to `Cc1[nH]c(=O)n(C(C)(C)C)c(=O)c1Cl`, the result was inactive.

Consider `CCC(C)Nc1c([N+](=O)[O-])cc(C(C)(C)C)cc1[N+](=O)[O-]` (stereo unspecified), for which the outcome was inactive.

The AC50 is the midpoint of the concentration-response curve, whichever way the signal moves. With `CC(C)(C)C(O)/C(=C\c1ccc(Cl)cc1Cl)n1cncn1` (stereo unspecified), the AC50 is 79.1 µM (active).

For `CC(C)(C)C(O)C(Oc1ccc(Cl)cc1)n1cncn1` (stereo unspecified), the outcome was inactive.

`O=S(=O)(O)C(F)(F)C(F)(F)C(F)(F)C(F)(F)C(F)(F)C(F)(F)C(F)(F)C(F)(F)F`: the result was inactive.

Consider `Oc1ccc(Cl)cc1Cc1ccccc1`, for which the outcome was inactive.

As to `CCOC1Oc2ccc(OS(C)(=O)=O)cc2C1(C)C` (stereo unspecified), the half-maximal activity concentration (AC50) was 78.7 µM (active).

On to `CC1(c2ccc(Oc3ccccc3)cc2)OC(=O)N(Nc2ccccc2)C1=O` (stereo unspecified), for which the concentration at half-maximal activity (AC50) was 3.35 µM (active).

For the compound `O=S1OCC2C(CO1)C1(Cl)C(Cl)=C(Cl)C2(Cl)C1(Cl)Cl` (stereo unspecified), the half-maximal activity concentration (AC50) is 78.4 µM (active).

As for `CCC(C)(NC(=O)c1cc(Cl)c(C)c(Cl)c1)C(=O)CCl` (stereo unspecified), the AC50 is 25.8 µM (active).

As to `O=C(Nc1ccccc1)Nc1cnns1`, the result was inactive.

Regarding `CCOCN(C(=O)CCl)c1c(C)cccc1CC`, the result was inactive.

Regarding `C#CCN1C(=O)COc2cc(F)c(N3C(=O)C4=C(CCCC4)C3=O)cc21`, the half-maximal activity concentration (AC50) was 75.5 µM (active).

For the compound `Oc1cc(Cl)ccc1Oc1ccc(Cl)cc1Cl`, the AC50 is 88.2 µM (active).

On to `O=C(NC(=O)c1c(F)cccc1F)Nc1ccc(OC(F)(F)C(F)OC(F)(F)F)c(Cl)c1` (stereo unspecified), for which the outcome was inactive.

As for `O=C(O)C(F)(F)C(F)(F)C(F)(F)C(F)(F)C(F)(F)C(F)(F)C(F)(F)F`, the outcome was inactive.
